Inconclusive results are not listed. Calls of active or inactive are those of the source. Calls come from the whole dose curve; as a rule, active = well fitted inhibition curve with a large enough effect; inconclusive = small, poorly fitted or top-dose-only effect; inactive = flat fitted curve, though single readings scatter.
Legend:
Test in all cases: qHTS profiling for inhibitors of Plasmodium falciparum proliferation (AID 504749); note: nearly all actives have a fitted effect of over 60% in size
Conditions in all cases: P. falciparum in erythrocytes, SYBR Green DNA, 72 h; series mostly up to 12.8 µM
3D7 = system: 3D7
Outline: (§1)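 Fluorescence of SYBR Green-bound parasite DNA, read at 485/535 nm, served as the growth measure. Infected erythrocytes were cultured with compound 72 h; artemisinin (0.29 uM) and DMSO wells defined the normalization range.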

ATS189 = system: ATS189
Outline: as §1

CP185 = system: CP185
Outline: as §1

CP194 = system: CP194
Outline: as §1

CP201 = system: CP201
Outline: as §1

CP237 = system: CP237
Outline: as §1

CP238 = system: CP238
Outline: as §1

CP247 = system: CP247
Outline: as §1

CP265 = system: CP265
Outline: as §1

CP286 = system: CP286
Outline: as §1

CP305 = system: CP305
Outline: as §1

CP335 = system: CP335
Outline: as §1

DIV30 = system: DIV30
Outline: as §1

Dd2 = system: Dd2
Outline: as §1

GB4 = system: GB4
Outline: as §1

HB3 = system: HB3
Outline: as §1

P94_40 = system: P94_40
Outline: as §1

PC49 = system: PC49
Outline: as §1

TAB109 = system: TAB109
Outline: as §1

TAB113 = system: TAB113
Outline: as §1

Measured: Potency

NS(=O)(=O)c1cc([C@@]2(O)NC(=O)c3ccccc32)ccc1Cl
inactive: 3D7 | ATS189 | CP185 | CP194 | CP201 | CP237 | CP238 | CP247 | CP265 | CP286 | CP305 | CP335 | DIV30 | Dd2 | GB4 | HB3 | P94_40 | PC49 | TAB109 | TAB113

C[N+]1(C)CCC[C@@H](OC(=O)C(O)(c2ccccc2)c2ccccc2)C1
inactive: 3D7 | ATS189 | CP185 | CP194 | CP201 | CP237 | CP238 | CP247 | CP265 | CP286 | CP305 | CP335 | DIV30 | Dd2 | GB4 | HB3 | P94_40 | PC49 | TAB109 | TAB113

COc1ccccc1OC[C@H](O)COC(N)=O
inactive: 3D7 | ATS189 | CP185 | CP194 | CP201 | CP237 | CP238 | CP247 | CP265 | CP286 | CP305 | CP335 | DIV30 | Dd2 | GB4 | HB3 | P94_40 | PC49 | TAB109 | TAB113

CCCN[C@@H](C)C(=O)Nc1c(C)csc1C(=O)OC
inactive: 3D7 | ATS189 | CP185 | CP194 | CP201 | CP237 | CP238 | CP247 | CP265 | CP286 | CP305 | CP335 | DIV30 | Dd2 | GB4 | HB3 | P94_40 | PC49 | TAB109 | TAB113

CC1(C)Oc2ccc(C#N)cc2[C@H](N2CCCC2=O)[C@H]1O
inactive: 3D7 | ATS189 | CP185 | CP194 | CP201 | CP237 | CP238 | CP247 | CP265 | CP286 | CP305 | CP335 | DIV30 | Dd2 | GB4 | HB3 | P94_40 | PC49 | TAB109 | TAB113

COc1ccc(C[C@@H]2c3cc(OC)c(OC)cc3CC[N@+]2(C)CCC(=O)OCCCCCOC(=O)CC[N@@+]2(C)CCc3cc(OC)c(OC)cc3[C@H]2Cc2ccc(OC)c(OC)c2)cc1OC
inactive: 3D7 | ATS189 | CP185 | CP194 | CP201 | CP237 | CP238 | CP247 | CP265 | CP286 | CP305 | CP335 | DIV30 | Dd2 | GB4 | HB3 | P94_40 | PC49 | TAB109 | TAB113

C[C@@H]1COc2c(N3CCN(C)CC3)c(F)cc3c(=O)c(C(=O)O)cn1c23
inactive: 3D7 | ATS189 | CP185 | CP194 | CP201 | CP237 | CP238 | CP247 | CP265 | CP286 | CP305 | CP335 | DIV30 | Dd2 | GB4 | HB3 | P94_40 | PC49 | TAB109 | TAB113

CC1(C)S[C@@H]2[C@H](NC(=O)[C@H](C(=O)O)c3ccsc3)C(=O)N2[C@H]1C(=O)O
inactive: 3D7 | ATS189 | CP185 | CP194 | CP201 | CP237 | CP238 | CP247 | CP265 | CP286 | CP305 | CP335 | DIV30 | Dd2 | GB4 | HB3 | P94_40 | PC49 | TAB109 | TAB113

Cn1c(=O)c2c(ncn2C[C@@H](O)CO)n(C)c1=O
inactive: 3D7 | ATS189 | CP185 | CP194 | CP201 | CP237 | CP238 | CP247 | CP265 | CP286 | CP305 | CP335 | DIV30 | Dd2 | GB4 | HB3 | P94_40 | PC49 | TAB109 | TAB113

NC(N)=NC[C@@H]1COC2(CCCCC2)O1
inactive: 3D7 | ATS189 | CP185 | CP194 | CP201 | CP237 | CP238 | CP247 | CP265 | CP286 | CP305 | CP335 | DIV30 | Dd2 | GB4 | HB3 | P94_40 | PC49 | TAB109 | TAB113

CCN1C(=O)N[C@@H](c2ccccc2)C1=O
inactive: 3D7 | ATS189 | CP185 | CP194 | CP201 | CP237 | CP238 | CP247 | CP265 | CP286 | CP305 | CP335 | DIV30 | Dd2 | GB4 | HB3 | P94_40 | PC49 | TAB109 | TAB113

CCN[C@@H]1C[C@H](C)S(=O)(=O)c2sc(S(N)(=O)=O)cc21
inactive: 3D7 | ATS189 | CP185 | CP194 | CP201 | CP237 | CP238 | CP247 | CP265 | CP286 | CP305 | CP335 | DIV30 | Dd2 | GB4 | HB3 | P94_40 | PC49 | TAB109 | TAB113

CC(=O)N(CC(O)CN(C(C)=O)c1c(I)c(C(=O)NC[C@@H](O)CO)c(I)c(C(=O)NC[C@@H](O)CO)c1I)c1c(I)c(C(=O)NC[C@@H](O)CO)c(I)c(C(=O)NC[C@@H](O)CO)c1I
inactive: 3D7 | ATS189 | CP185 | CP194 | CP201 | CP237 | CP238 | CP247 | CP265 | CP286 | CP305 | CP335 | DIV30 | Dd2 | GB4 | HB3 | P94_40 | PC49 | TAB109 | TAB113

From PubChem BioAssay (NCATS)
